According to ChEMBL document CHEMBL3433997, “St. Jude Leishmania screening dataset” (2016):

What was measured:
Assay type in all cases: functional
[1] = target: Solute carrier family 2, facilitated glucose transporter member 1 (Homo sapiens) (UniProt P11166); assay: ST_JUDE_LEISH: Cytotoxicity at 2uM final concentration against transgenic Leishmania Mexicana promastigotes LmGLUT1 that are glucose transport deficient and complemented with the human glucose transporter GLUT1. Activity is measured by DNA content using SYBR green in vitro
[2] = target: Hexose transporter 1 (Plasmodium falciparum) (UniProt O97467); assay: ST_JUDE_LEISH: Cytotoxicity at 2uM final concentration against transgenic Leishmania Mexicana promastigotes LmPfHT that are glucose transport deficient and complemented with the Plasmodium falciparum hexose transporter. Activity is measured by DNA content using SYBR green in vitro
[3] = target: Glucose transporter (Leishmania mexicana) (UniProt O61059); assay: ST_JUDE_LEISH: Cytotoxicity at 2uM final concentration against transgenic Leishmania Mexicana promastigotes LmGT2 that are glucose transport deficient and complemented with the L. Mexicana glucose transporter 2. Activity is measured by DNA content using SYBR green in vitro

Sequence of Solute carrier family 2, facilitated glucose transporter member 1 (Homo sapiens) (P11166 whole entry): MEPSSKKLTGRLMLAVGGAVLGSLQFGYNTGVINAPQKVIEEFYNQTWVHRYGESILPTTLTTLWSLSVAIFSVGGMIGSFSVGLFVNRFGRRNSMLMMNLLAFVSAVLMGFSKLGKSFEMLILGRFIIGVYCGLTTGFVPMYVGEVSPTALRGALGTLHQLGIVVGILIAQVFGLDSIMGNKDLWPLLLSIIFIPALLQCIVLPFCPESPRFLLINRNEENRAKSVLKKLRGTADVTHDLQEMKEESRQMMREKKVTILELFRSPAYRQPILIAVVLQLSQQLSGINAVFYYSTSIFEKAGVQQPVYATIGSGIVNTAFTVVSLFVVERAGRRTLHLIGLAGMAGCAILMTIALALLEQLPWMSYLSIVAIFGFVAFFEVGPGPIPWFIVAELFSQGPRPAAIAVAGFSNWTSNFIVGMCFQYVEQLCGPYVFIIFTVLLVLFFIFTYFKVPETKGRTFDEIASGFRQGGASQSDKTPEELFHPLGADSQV

Question: N=c1ccn(CC(=NO)c2ccc(Cl)c(Cl)c2)cc1 was tested. Which inhibition [1] did it give?
Answer: Its inhibition is 0.09%.

Question: And the inhibition [2]?
Answer: The inhibition was 2.8%.

Question: What about the inhibition [3] of the same molecule?
Answer: Its inhibition is 0.32%.

Question: With CCOC(=O)N1CCN(C(=O)Nc2ccc(Cl)cc2)CC1 as the molecule, how does the inhibition [1] read?
Answer: Its inhibition is 1.34%.

Question: And the inhibition [2]?
Answer: Its inhibition is 1%.

Question: What about the inhibition [3] of the same molecule?
Answer: Its inhibition is 0.32%.

Question: What does the source list for CN(C)CCCOc1ccc(CN2CC[C@H](NC(=O)c3ccc(Cl)c(Cl)c3)C2)cc1Cl?
Answer: inhibition [1]: 13.3%; inhibition [2]: 10.7%; inhibition [3]: 8.69%

Question: Oc1c(C=Nn2cnnc2)sc2ccccc12 was tested. Which inhibition [1] did it give?
Answer: Its inhibition is -0.72%.

Question: What about the inhibition [2] of the same molecule?
Answer: Its inhibition is 5.61%.

Question: And the inhibition [3]?
Answer: The inhibition was 11.2%.

Question: How did the inhibition [1] turn out when Cc1cc(NC(=O)Nc2ccc3ncccc3c2)c2ccccc2n1 was run?
Answer: Its inhibition is 4.47%.

Question: And the inhibition [2]?
Answer: Its inhibition is 3.97%.

Question: What about the inhibition [3] of the same molecule?
Answer: Its inhibition is 1.94%.

Question: What does the source list for CN(c1ccc(F)cc1)S(=O)(=O)c1ccc(Cl)c(C(=O)Nc2cccc(C#N)c2)c1?
Answer: inhibition [1]: 4.24%; inhibition [2]: 3.52%; inhibition [3]: 3.65%

Question: For N=C1NC(=O)C(=Cc2cn(-c3ccccc3)nc2-c2cccc(S(=O)(=O)N3CCCC3)c2)S1, which inhibition [1] is on record?
Answer: The inhibition was 8.5%.

Question: What about the inhibition [2] of the same molecule?
Answer: Its inhibition is 6.98%.

Question: What about the inhibition [3] of the same molecule?
Answer: The inhibition was 7.82%.

Question: For CC(C)(C)c1ccc(CNC(=O)/C=C/c2ccc(-c3nc4cc(C(C)(C)C)ccc4[nH]3)cc2)cc1, which inhibition [1] is on record?
Answer: Its inhibition is 2.35%.

Question: And the inhibition [2]?
Answer: Its inhibition is 3.4%.

Question: And the inhibition [3]?
Answer: The inhibition was 4.02%.

Question: Which results are given for CCn1ccc2c(N3CCCCS3(=O)=O)cc(C(=O)N[C@@H](Cc3ccccc3)[C@H](O)CNC(C)(C)CCCC(C)C)cc21?
Answer: inhibition [1]: 2.17%; inhibition [2]: 1.95%; inhibition [3]: 5.14%

Question: Cc1ccc2c(c1)NCC21CCN(C[C@@H](O)C2CCN(c3ccnc(Cl)c3)CC2)CC1C (some centres undefined) was tested. Which inhibition [1] did it give?
Answer: The inhibition was 0.9%.

Question: And the inhibition [2]?
Answer: The inhibition was 3.08%.

Question: What about the inhibition [3] of the same molecule?
Answer: The inhibition was 0.18%.

Question: How did the inhibition [1] turn out when O=C(Cc1c[nH]cn1)Nc1ccc(-c2ccc(-c3nc4cc(F)ccc4[nH]3)cc2)cc1 was run?
Answer: The inhibition was 1.05%.

Question: What about the inhibition [2] of the same molecule?
Answer: The inhibition was 0.28%.

Question: And the inhibition [3]?
Answer: Its inhibition is -0.48%.

Question: Which inhibition [1] does the source give for COc1cc(Nc2ccnc3cc(-c4ccccn4)ccc23)cc(OC)c1OC here?
Answer: The inhibition was 5.56%.

Question: What about the inhibition [2] of the same molecule?
Answer: Its inhibition is 8.67%.

Question: What about the inhibition [3] of the same molecule?
Answer: The inhibition was 5.6%.

Question: With Cc1cccc2nc(-c3cccc(-c4ccc(NC(=O)COC(C)C)cc4)c3)[nH]c12 as the molecule, how does the inhibition [1] read?
Answer: The inhibition was -3.18%.

Question: And the inhibition [2]?
Answer: The inhibition was 0.45%.

Question: What about the inhibition [3] of the same molecule?
Answer: Its inhibition is -2.12%.

Question: Cc1cccc(C(=O)Nc2ccnc(N(C)CCCN(C)Cc3cccc(C#N)c3)c2)c1 was tested. Which inhibition [1] did it give?
Answer: Its inhibition is 5.76%.

Question: And the inhibition [2]?
Answer: The inhibition was 4.86%.

Question: And the inhibition [3]?
Answer: Its inhibition is 2.02%.

Question: Cc1cc(N[C@@H](Cc2ccccc2)C(=O)NCc2cccs2)nc(Nc2ccccc2)n1 was tested. Which inhibition [1] did it give?
Answer: The inhibition was 9.96%.

Question: What about the inhibition [2] of the same molecule?
Answer: Its inhibition is 9.21%.

Question: And the inhibition [3]?
Answer: The inhibition was 3.98%.

Question: Which results are given for COc1ccccc1C(=O)Nc1ccc(Nc2nc(C)cc(N3CCOCC3)n2)cc1?
Answer: inhibition [1]: 4.83%; inhibition [2]: 4.3%; inhibition [3]: 5.97%

Question: How did the inhibition [1] turn out when CCCCCCCCOc1c(OCC)cc(Cc2cnc(N)nc2N)cc1OCC was run?
Answer: Its inhibition is 13.7%.

Question: And the inhibition [2]?
Answer: Its inhibition is 7.75%.

Question: And the inhibition [3]?
Answer: Its inhibition is 2.94%.

Question: With COc1ccc(NC(=O)Nc2ccc(-c3cccc(-c4nc5cccc(C)c5[nH]4)c3)cc2)cc1 as the molecule, how does the inhibition [1] read?
Answer: The inhibition was -1.37%.

Question: And the inhibition [2]?
Answer: Its inhibition is -1.2%.

Question: And the inhibition [3]?
Answer: Its inhibition is -0.2%.

Question: How did the inhibition [1] turn out when Cc1ccnc(NC(c2ccc(Cl)c([N+](=O)[O-])c2)c2ccc3cccnc3c2O)c1 (centres undefined) was run?
Answer: Its inhibition is 0.43%.

Question: What about the inhibition [2] of the same molecule?
Answer: The inhibition was -0.87%.

Question: And the inhibition [3]?
Answer: The inhibition was -1.39%.

Question: Which results are given for Nc1cc(/C=C/c2ccc([N+](=O)[O-])s2)nc2ccccc12?
Answer: inhibition [1]: 16.4%; inhibition [2]: 16.5%; inhibition [3]: 8.5%

Question: Which inhibition [1] does the source give for CC(C)NCC(=O)Nc1cccc(C(=O)Nc2cccc(C(F)(F)F)c2)c1 here?
Answer: Its inhibition is 4.13%.

Question: What about the inhibition [2] of the same molecule?
Answer: Its inhibition is 2.76%.

Question: And the inhibition [3]?
Answer: Its inhibition is -1.8%.

Question: For Clc1cccc(CNc2nc(NCCc3c[nH]cn3)nc(NC3CCCCC3)n2)c1, which inhibition [1] is on record?
Answer: The inhibition was 3.76%.

Question: What about the inhibition [2] of the same molecule?
Answer: Its inhibition is 3.97%.

Question: And the inhibition [3]?
Answer: The inhibition was 2.21%.

Question: Which results are given for O=C(NCCCCN1CCC(c2c[nH]c3ccccc23)CC1)c1sc(-c2ccc(C(F)(F)F)cc2)nc1CO?
Answer: inhibition [1]: 7.38%; inhibition [2]: 8.88%; inhibition [3]: 5.81%

Question: For Fc1ccc2[nH]c(-c3ccc(-c4ccc(CN5CCC(CCN6CCCCC6)CC5)cc4)cc3)nc2c1, which inhibition [1] is on record?
Answer: The inhibition was 7.35%.

Question: What about the inhibition [2] of the same molecule?
Answer: The inhibition was 9.43%.

Question: What about the inhibition [3] of the same molecule?
Answer: Its inhibition is 3.31%.

Question: COc1ccc(CN2CCC(C(=O)Nc3cccc(-c4cccc(Cl)c4)c3)CC2)cc1O was tested. Which inhibition [1] did it give?
Answer: Its inhibition is 5.45%.

Question: What about the inhibition [2] of the same molecule?
Answer: The inhibition was 7.5%.

Question: What about the inhibition [3] of the same molecule?
Answer: The inhibition was 6.49%.

Question: Which inhibition [1] does the source give for CCOc1ccc(-c2nonc2NC(=O)c2ccccc2Cl)cc1OCC here?
Answer: Its inhibition is 5.4%.

Question: What about the inhibition [2] of the same molecule?
Answer: Its inhibition is 7.22%.

Question: What about the inhibition [3] of the same molecule?
Answer: The inhibition was 2.27%.

Question: Which results are given for CCN(Cc1cccc2ccccc12)c1ccc2nc(N)nc(N)c2c1?
Answer: inhibition [1]: 97.2%; inhibition [2]: 99%; inhibition [3]: 84%

Question: For CC(C)CC1c2[nH]c3ccccc3c2CCN1C(=O)CCc1ccccc1 (centres undefined), which inhibition [1] is on record?
Answer: Its inhibition is 5.53%.

Question: And the inhibition [2]?
Answer: Its inhibition is 5.28%.

Question: What about the inhibition [3] of the same molecule?
Answer: Its inhibition is 4.41%.

Question: How did the inhibition [1] turn out when CCNc1cc(C(=O)N[C@@H](Cc2ccccc2)[C@H](O)CNC(C)(C)Cc2cccc(OC)c2)cc(N2CCCC2=O)c1 was run?
Answer: The inhibition was -2.08%.

Question: What about the inhibition [2] of the same molecule?
Answer: Its inhibition is -1.02%.

Question: What about the inhibition [3] of the same molecule?
Answer: Its inhibition is -0.38%.

Question: How did the inhibition [1] turn out when CC[C@H](C)[C@@H](C(=O)N1CCOCC1)N1CC[C@H](NS(=O)(=O)CC(C)(C)c2ccc(Cl)cc2)C1=O was run?
Answer: Its inhibition is 0.22%.

Question: What about the inhibition [2] of the same molecule?
Answer: The inhibition was 0.79%.

Question: And the inhibition [3]?
Answer: The inhibition was -1.13%.

Question: For Cc1nc(NC(=N)N)nc2cc3c(cc12)CCC3, which inhibition [1] is on record?
Answer: The inhibition was 0.91%.

Question: What about the inhibition [2] of the same molecule?
Answer: The inhibition was 0.44%.

Question: What about the inhibition [3] of the same molecule?
Answer: The inhibition was 0.48%.

Question: With CCCCCCC(N)c1ccc(OCCCOc2ccc(C(N)CCCCCC)cc2)cc1 (centres undefined) as the molecule, how does the inhibition [1] read?
Answer: The inhibition was 107%.

Question: What about the inhibition [2] of the same molecule?
Answer: The inhibition was 106%.

Question: What about the inhibition [3] of the same molecule?
Answer: The inhibition was 109%.

Question: CCC[C@@H]([C@@H](CC(C)C)C(=O)N[C@@H](CCCCNC(=O)c1cccc(OC)c1)C(=O)Nc1nccs1)N(O)C=O was tested. Which inhibition [1] did it give?
Answer: The inhibition was 8.94%.

Question: And the inhibition [2]?
Answer: The inhibition was 10.2%.

Question: What about the inhibition [3] of the same molecule?
Answer: The inhibition was 5.1%.
